The list is not random: actives were taken first. Their share in the collection is about 3.2%.
14-3-3 Bad PPI: disrupts binding of bovine 14-3-3 zeta to phospho-Bad peptide; P63103; TR-FRET 14-3-3zeta/Dy647-pBad peptide displacement, 1 h; inhibition, % at 21.7 µM; actives 0.71% (n = 220,000);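 active = inhibition above about 70%, limit read from the data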
Mcl1 Bid PPI: Mcl-1/Bid interaction inhibition; TR-FRET Mcl-1/Bid-Dy647 peptide binding, 1536-well; inhibition, % at 21.7 µM; Q07820; actives 0.97% (n = 220,000);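 active = compounds that cut the binding signal by more than half at the single screening dose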;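 note: His-tagged Mcl-1 with europium anti-His antibody binding Bid BH3 peptide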
Target sequence (Q07820 whole entry, looked up): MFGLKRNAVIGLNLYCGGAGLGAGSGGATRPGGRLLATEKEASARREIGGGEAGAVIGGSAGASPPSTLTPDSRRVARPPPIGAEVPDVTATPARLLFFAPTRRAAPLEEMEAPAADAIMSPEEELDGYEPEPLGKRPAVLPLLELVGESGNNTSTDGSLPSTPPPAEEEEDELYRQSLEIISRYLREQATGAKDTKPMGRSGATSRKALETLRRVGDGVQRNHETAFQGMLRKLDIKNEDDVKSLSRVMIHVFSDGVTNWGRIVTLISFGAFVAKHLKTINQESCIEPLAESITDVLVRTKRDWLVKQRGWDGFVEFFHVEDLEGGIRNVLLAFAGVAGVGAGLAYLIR
Mcl1-Noxa inh: Mcl-1/Noxa interaction inhibition; actives 1.5% (n = 220,000); inhibition, % at 21.7 µM; TR-FRET Mcl-1/Noxa peptide binding, 2 h; AID 1022;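 active = compounds that cut the protein-peptide binding signal by more than 50% relative to plate controls in a single-dose test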;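 note: His-tagged Mcl-1 with rhodamine Noxa BH3 peptide and terbium anti-His antibody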
NCF1 inh: blocks human p47phox regulatory protein of NADPH oxidases; inhibition, % at 24.7 µM; p47phox/p22phox peptide binding, fluorescence polarization, 2 h; actives 0.53% (n = 220,000); P14598;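 active = inhibition above about 30%, limit read from the data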
Bim-Mcl-1: human Bim-Mcl-1 interaction inhibition; inhibition, % at 10 µM; actives 0.1% (n = 190,000); Bead-based flow cytometry, Bim peptide-Mcl-1 binding; in the data active = inhibition above about 40%
Large screens that a line does not name were inactive; [ ] = remark or other dose.

CCCCn1c(NCc2ccncc2)nc2ccccc21	none
O=C(CSc1nnc(COc2ccccc2Cl)o1)NC(=O)NCc1ccco1	Mcl1-Noxa inh 81 (no result: Bim-Mcl-1)
CCOc1cc(/C=C(/C#N)c2ccc(F)cc2)ccc1OCc1ccc(C(=O)O)o1	none
Cc1ccc(-c2nn(-c3ccccc3)cc2C(N)=O)o1	Mcl1-Noxa inh 51
N#Cc1nc(-c2ccc(OCc3ccc(Cl)cc3)cc2)oc1NCc1cccnc1	Mcl1-Noxa inh 57
Cc1ccc(OCCCCNC2CCCC(C)C2C)c(C)c1 (centres undefined)	none
O=S(=O)(Nc1cc(Sc2ncn[nH]2)c(O)c2ccccc12)c1ccccc1	14-3-3 Bad PPI 71, Mcl1-Noxa inh 83
COC(=O)c1cc(NS(=O)(=O)c2ccc(C)c3ccccc23)ccc1N1CCOCC1	none (no result: Bim-Mcl-1)
CCOC(=O)N1CCN(Cc2ccc(F)cc2F)CC1	14-3-3 Bad PPI 91
O=C(O)c1ccc(-c2ccc(/C=C3\NC(=O)N(Cc4ccc(Cl)cc4)C3=O)o2)cc1	Mcl1-Noxa inh 61 (no result: Bim-Mcl-1)
COc1ccc(OCC(O)CNC(=O)c2c(-c3ccccc3)noc2C)cc1 (centres undefined)	none (no result: Bim-Mcl-1)
Cc1c(Nc2nc(-c3cccc([N+](=O)[O-])c3)cs2)c(=O)n(-c2ccccc2)n1C	14-3-3 Bad PPI 87.8
COCCN(Cc1ccccc1)C(=O)c1c(C)nn(-c2ccccc2)c1C	none
Cc1ccc(C(=O)OCCc2c(C)[nH]n(-c3ccccc3)c2=O)cc1	NCF1 inh 102
COc1ccc(S(=O)(=O)O/N=C2\CCCc3ccccc32)cc1	NCF1 inh 42
COC(=O)/C(C#N)=C/c1ccc(OC(=O)c2ccccn2)cc1	none
CC(/C=C1\SC(=S)N(CCCC(=O)Nc2ccc(C(=O)O)c(O)c2)C1=O)=C\c1ccccc1	Mcl1 Bid PPI 94, Mcl1-Noxa inh 111
Oc1ccc(Br)cc1-c1cc(-c2ccco2)[nH]n1	Mcl1-Noxa inh 64
CC(=O)Nc1sc2c(c1C(N)=O)CCCC2	none
COc1ccc([N+](=O)[O-])cc1N(CC(=O)Nc1ccccc1C(=O)NC(C)C)S(C)(=O)=O	none
Cc1cccc2cc(/C=N/NC(=O)c3ccccc3O)c(Cl)nc12	Mcl1-Noxa inh 83
CCOc1ccccc1-n1nnnc1SCC(=O)NC(=O)NCc1ccco1	Mcl1-Noxa inh 53
O=C(c1cccc(F)c1)N1CCN(C2CCCCC2)CC1	none
COc1ccc(C/C(N)=N/OC(=O)Cc2ccccc2)cc1OC	NCF1 inh 115
Cc1cccc(NC(=O)CSc2nnc(-c3ccco3)o2)c1C	Mcl1-Noxa inh 54.2
CC1(C)CCCN(C(=O)c2ccc3c(c2NCCO)C(=O)c2ccccc2C3=O)C1	14-3-3 Bad PPI 81[fluorescence artefact?]
CC(=O)c1ccc(NC(=O)C(C)N2CCN(C/C=C/c3ccccc3)CC2)cc1 (centres undefined)	none (no result: Bim-Mcl-1)
Cc1nc2ccccc2n1CSc1ccccc1	Bim-Mcl-1 42
COc1ccc2[nH]cc(C3N4CC5(C)CN3CC(C)(C4)C5=O)c2c1 (centres undefined)	Mcl1 Bid PPI 55.0
COc1cccc(N2CCN(CC(=O)Nc3ccc(SC(F)F)cc3)CC2)c1	none
O=C(NCC(c1ccco1)N1CCCC1)c1ccccc1F (centres undefined)	none
O=c1c2ccccc2sn1-c1cc(S(=O)(=O)N2CCOCC2)ccc1N1CCOCC1	14-3-3 Bad PPI 74, Mcl1-Noxa inh 75, NCF1 inh 74
O=C1CC(c2ccc(F)cc2)Sc2nc(C34CC5CC(CC(C5)C3)C4)nn21 (centres undefined)	none
Nc1ccc(C(=O)Nc2nc3ccccc3s2)cc1	none
COC(=O)c1ccccc1NC(=O)c1noc2c1CCC2	Mcl1-Noxa inh 70.4
Cc1ccc2[nH]c(C)c(/C=N/Nc3nc4ccccc4s3)c2c1	none
CCN(CC(=O)Nc1ccccc1OC)C(=O)COc1ccc2ccccc2c1	none
CCN(CC)C(=O)c1sc(NC(=O)c2cc(-c3ccc(C)s3)nc3ccccc23)c(C(=O)OC)c1C	Mcl1-Noxa inh 61
CC1(C)Cc2c(ccc3ccccc23)/C(=C/C(=O)N2CCCCC2)N1	14-3-3 Bad PPI 71, Bim-Mcl-1 42
O=C(CSc1nc2ccccc2s1)Nc1cc(S(=O)(=O)N2CCOCC2)ccc1O	Mcl1-Noxa inh 105.2

Assay outcomes: PubChem, several laboratories
